Here are results for 79 compounds from PubChem BioAssay AID1347075 (National Center for Advancing Translational Sciences (NCATS), 2019).

Each structure is given as a SMILES string. The whole screen tested about 400,000 compounds, of which about 5,500 (1.4%) were called active. A call without a number means that no potency is given here. Inconclusive results (about 9%) are left out. Calls follow the shape of the dose curve; as a rule, active = well fitted cell-killing curve with a large enough effect; inconclusive = small, poorly fitted or top-dose-only effect, or effect the other way; inactive = flat fitted curve, though single readings scatter. This excerpt belongs to a sample that is enriched for actives.
Potency is read from the fitted curve at half-maximal effect.

This experiment is described as follows: qHTS assay for MDR1-selective chemotherapeutics: Primary screen using the parental adenocarcinoma cell KB-3-1. Also: nearly all actives have a fitted effect of over 60% in size. The note with it: KB-3-1 viability, CellTiter-Glo ATP luminescence, 72 h; series mostly up to 46.1 µM. The method in brief: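 72 h, 37 °C compound treatment of KB-3-1 parental cells; CellTiter-Glo added, 10 min, luminescence read. Data corrected against DMSO-only plates and normalized before curve fitting.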
In general terms: qHTS replaces the single test concentration by a dilution series.
On to `Nc1nc(N)c(N=O)c(N)n1`, for which the Potency result was “inactive”.

With `CCOC(=O)c1c(C)[nH]c(C)c1C(=O)COC(=O)/C=C/c1cccc([N+](=O)[O-])c1`, the Potency entry was “inactive”.

Turning to `COc1ccc(N2CCN(C(=O)COc3ccc4c(C)cc(=O)oc4c3)CC2)cc1`, the Potency entry was “inactive”.

For `COc1ccccc1/C=N/N1CCN(Cc2ccccc2Cl)CC1`, the Potency entry is “inactive”.

For `O=C(Nc1ccon1)c1nc[nH]c1C(=O)NCc1ccccc1`, the Potency was 5.8 µM (active).

For `CN(c1ccccc1)S(=O)(=O)c1cccc(NC(=O)Cc2ccc(Cl)cc2)c1`, the Potency is 23.1 µM (active).

For the compound `CCOC(=O)c1c(C)[nH]c(C(=O)COc2ccc3c(c2)OCO3)c1C`, the Potency result was “inactive”.

For the compound `Cc1ccc(C(CC(=O)O)Nc2nc(N3CCCCC3)nc(N3CCCCC3)n2)cc1` (centres undefined), the Potency entry was “inactive”.

Turning to `COc1ccc(NC(=O)CCCN2C(=O)CCn3nc(-c4cn(C)c5ccccc45)cc32)cc1OC`, the Potency result was “inactive”.

Regarding `CCCS(=O)(=O)N1CCC(n2c(C(F)(F)F)nc3cccnc32)CC1`, the Potency result is “inactive”.

Turning to `O=C(CN1C(=O)S/C(=C\c2ccccc2Cl)C1=O)NC1C=CS(=O)(=O)C1` (centres undefined), the Potency result is “inactive”.

`O=C(NCc1ccc(F)cc1)c1ccc2nc(N3CCCCC3)sc2c1`: the Potency entry was “inactive”.

In the case of `COC(=O)C1C(=O)NCC1c1ccc(C)cc1` (centres undefined), the Potency entry is “inactive”.

Regarding `COc1cccc(NC(=O)C2CCN(c3cc(C)nc4c(-c5ccc(Cl)cc5)c(C)nn34)CC2)c1`, the Potency result is “inactive”.

Consider `O=C(Nc1ccc2ccccc2c1)Nc1nnc(-c2ccc(O)cc2)s1`, for which the Potency result is “inactive”.

`COc1ccccc1N1CCN(C(=O)c2ccc(NC3=NC4CS(=O)(=O)CC4S3)cc2)CC1` (centres undefined): the Potency result was “inactive”.

In the case of `COc1ccc(CNc2nnnn2C)cc1`, the Potency result is “inactive”.

For `COc1cc(NS(=O)(=O)c2cccs2)cc(OC)c1`, the Potency entry is “inactive”.

Turning to `COc1ccc(CNC(=O)COCc2cc(-c3cccs3)on2)cc1OC`, the Potency entry was “inactive”.

Take `COc1cc(C(=O)N2CCN(C(=O)COc3cccc(C)c3)CC2)cc(OC)c1OC`: the Potency result was “inactive”.

For `COc1ccc(NC(=O)C(c2ccccc2)N2Cc3ccccc3C2=O)cc1` (centres undefined), the Potency entry is “inactive”.

With `COc1ccc(C(=O)NNc2cc(C)nc(NNC(=O)c3ccc(OC)cc3)n2)cc1`, the Potency entry was “inactive”.

Consider `CCCc1ccc(OCc2ccc(C(=O)N/N=C/c3cccc([N+](=O)[O-])c3)o2)c(OC)c1`, for which the Potency is 18.4 µM (active).

As to `Oc1ccc2ccccc2c1N=Nc1nccs1`, the Potency is 14.6 µM (active).

As for `O=C(Nc1nc2ccc([N+](=O)[O-])cc2s1)c1ccc(S(=O)(=O)N2CCCc3ccccc32)cc1`, the Potency is 2.06 µM (active).

Consider `Cc1cccc2c1-c1sc(C(=O)Nc3ccc(F)cc3F)cc1CO2`, for which the Potency result is “inactive”.

As to `COc1ccc2nc(N3CCN(C(=O)c4ccc([N+](=O)[O-])o4)CC3)sc2c1`, the Potency was 16.4 µM (active).

Take `O=C(NCc1cccnc1)C(=O)NCC(c1cccnc1)N1CCN(c2ccccc2)CC1` (centres undefined): the Potency result is “inactive”.

Regarding `CC(=O)c1cccc(Nc2ccc3cc(S(=O)(=O)N4CCC(C)CC4)ccc3n2)c1`, the Potency entry was “inactive”.

Take `O=C(Nc1cc(Br)ccc1F)c1nc[nH]c1C(=O)NCc1ccccc1`: the Potency result was “inactive”.

Regarding `CC(C)Cn1c(C2CC(=O)N(c3ccccc3Cl)C2)nc2ccccc21` (centres undefined), the Potency entry was “inactive”.

For `COc1ccccc1NC(=O)c1sc2nc(C)c(C(=O)Nc3ccc(Cl)cc3)c(-c3ccc(Br)cc3)c2c1N`, the Potency result was “inactive”.

Regarding `Cc1ccc(C(=O)Nc2ccc3[nH]c(=O)c(=O)[nH]c3c2)cc1`, the Potency entry is “inactive”.

For the compound `CCN(CC)C(=O)CSc1nnc(CNc2ccc(F)cc2)n1Cc1ccco1`, the Potency entry is “inactive”.

On to `COc1cccc(-c2cnc3c(NC(C)=O)cc(-c4cc(F)ccc4OC)cn23)c1`, for which the Potency was 16.4 µM (active).

Turning to `COc1ccc(NC(=O)CN2CCCN(Cc3ccccc3)S2(=O)=O)cc1`, the Potency result is “inactive”.

With `COc1cccc(CNC(=O)c2ccc3c(Cl)c4c(nc3c2)CCCC4)c1`, the Potency result was “inactive”.

For the compound `CCOc1ccc(C(CCc2ccccc2)NC(=O)c2ccc(OC)c(OC)c2)cc1OCC` (centres undefined), the Potency result was “inactive”.

For `O=C(N/N=C/c1ccc(Cl)c(Cl)c1)c1ccc2nc[nH]c2c1`, the Potency is 18.4 µM (active).

Turning to `CC1=CC(C)(C)NC(=S)N1NC(=O)c1ccccc1Cl`, the Potency result is “inactive”.

On to `Cn1cc(S(=O)(=O)N2CCCCCC2)cc1C(=O)N1CCN(c2ccc(F)cc2)CC1`, for which the Potency result was “inactive”.

As to `CCOC(=O)c1cc2cc(C)ccc2[nH]1`, the Potency entry is “inactive”.

As for `Cc1cc(C(=O)CSc2nc(N)cc(=O)[nH]2)c(C)n1-c1cccc(F)c1`, the Potency was 5.8 µM (active).

With `CCc1ccc(C2CC(=O)c3c([nH]c(C(=O)OCc4ccc(C)cc4)c3C)C2)cc1` (centres undefined), the Potency result is “inactive”.

In the case of `CC(C)(C)c1ccc(S(=O)(=O)N2CCN(C(=O)c3cc(-c4ccc(Br)cc4)n[nH]3)CC2)cc1`, the Potency entry was “inactive”.

Regarding `Cc1ccc(CN2CCC(CNC(=O)c3cnn(-c4ccc(C)cc4)c3C3CCN(C(=O)OC(C)(C)C)CC3)CC2)cc1`, the Potency was 16.4 µM (active).

`CCOc1ccccc1NC(=O)Cn1nnc(C(=O)NCc2cccs2)c1N`: the Potency was 0.259 µM (active).

With `COc1cc(CCC(=O)N2CCN(c3ccccc3Cl)CC2)cc(OC)c1OC`, the Potency result was “inactive”.

Turning to `O=C(CCC1N=C2c3ccccc3N=C(SCc3ccccc3F)N2C1=O)NCCc1ccccc1` (centres undefined), the Potency result is “inactive”.

In the case of `O=C(NCc1ccc(F)cc1)c1ccc(Cn2c(SCc3ccc(F)cc3)nc3cccnc32)cc1`, the Potency entry is “inactive”.

As for `Cc1oc2ncnc(N3CCCCC3)c2c1C(=O)N1CCN(c2cccc(Cl)c2)CC1`, the Potency result is “inactive”.

Take `CC1CC(C)CN(C(=O)CSc2ccsc2[N+](=O)[O-])C1` (centres undefined): the Potency entry is “inactive”.

With `CN(CCOc1ccc(CC2SC(=O)NC2=O)cc1)c1ccccn1` (centres undefined), the Potency result was “inactive”.

In the case of `O=C(CNS(=O)(=O)c1cccs1)N1CCN(c2ccccc2Cl)CC1`, the Potency entry is “inactive”.

In the case of `COc1cc(NC(=O)CN2CCN(S(=O)(=O)c3ccc(Br)cc3)CC2)cc(OC)c1`, the Potency entry is “inactive”.

Turning to `Cc1ccc(NC(=O)Cn2nnc(C(=O)NCc3ccco3)c2N)c(C)c1`, the Potency result is “inactive”.

Consider `NS(=O)(=O)c1ccc(NC(=O)C(=O)Nc2ccc3nc4n(c(=O)c3c2)CCCCC4)cc1`, for which the Potency result was “inactive”.

Take `Cc1cc(C)cc(NC(=O)CCS(=O)(=O)c2cc3c4c(c2)CCN4C(=O)CC3)c1`: the Potency entry is “inactive”.

As to `CC(=O)c1cc(-c2ccccc2)[nH]c1N1CCCC1`, the Potency entry is “inactive”.

Take `COc1ccc(-c2cc(NC(C)=O)c3ncc(-c4cc(OC)c(OC)c(OC)c4)n3c2)cn1`: the Potency was 5.8 µM (active).

Regarding `COc1ccccc1N1CCN(C(=O)C2CCN(S(=O)(=O)c3c(C)noc3/C=C/c3ccc(C)cc3)CC2)CC1`, the Potency result is “inactive”.

On to `Fc1ccccc1Oc1ncnc2c1oc1ccccc12`, for which the Potency result is “inactive”.

As for `CCOC(=O)C1CCN(c2csc3ccc(C)cc3c2=O)CC1`, the Potency result is “inactive”.

For the compound `CCOc1[nH]n(-c2ccc(Cl)cc2)c(=O)c1C=Nc1ccc(O)cc1`, the Potency was 18.4 µM (active).

Consider `O=C1OC(C(=O)Nc2cccc(Br)c2)Cc2ccccc21` (centres undefined), for which the Potency entry is “inactive”.

As to `CN(C)c1cccc2ccccc12`, the Potency entry is “inactive”.

On to `CC(C)(C)c1cc(C(=O)NN)n(Cc2ccc(Cl)cc2Cl)n1`, for which the Potency result is “inactive”.

As for `CC(=O)Nc1ccc(S(=O)(=O)N2CCN(c3ccccc3)CC2)cc1`, the Potency result was “inactive”.

With `CCOc1cc(NC(=O)CCl)c(OCC)cc1NC(C)=O`, the Potency was 18.4 µM (active).

Regarding `COc1cc2nc(C#Cc3nc4cc(OC)c(OC)cc4[nH]3)[nH]c2cc1OC`, the Potency entry was “inactive”.

As to `CSc1nc(N(C)NC(=O)c2cccc(C)c2)c2ccccc2n1`, the Potency is 0.184 µM (active).

On to `Cc1ccccc1CN1CCC(CNC(=O)c2cc3ccc4cccnc4c3[nH]2)CC1`, for which the Potency result is “inactive”.

Regarding `COc1ccc(C(O)c2nc(-c3ccc4c(c3)OCO4)cs2)cc1` (centres undefined), the Potency result is “inactive”.

Turning to `CCOc1ccc(CC(=O)NCCc2csc3nc(-c4ccccc4F)nn23)cc1`, the Potency result was “inactive”.

For `COc1ccccc1CNC(=O)CCn1c(=O)c2ccccc2n(CC(=O)Nc2cccc(Cl)c2)c1=O`, the Potency result was “inactive”.

In the case of `O=C1CCc2cc(S(=O)(=O)Nc3cccc(Oc4ccccc4)c3)ccc2N1`, the Potency entry is “inactive”.

For `CCOc1ccc(NC(=O)c2cn(C3CCCCC3)c(=O)c3c2c2ccccc2n3C)cc1`, the Potency result was “inactive”.

As for `CCCOc1ccc(C(=O)C(CCC(CNCC)C(=O)c2ccc(OCCC)cc2)CNCC)cc1` (centres undefined), the Potency was 5.17 µM (active).

For `CCOC(=O)c1ccc(NC(=O)Cn2c(=O)cc(C)c3c(C)nn(-c4cccc(F)c4)c32)cc1`, the Potency entry was “inactive”.
